Assay outcomes: PubChem BioAssay, Broad Institute
CD40 NFkB inh: CD40 pathway inhibition in BL2 cells | inhibition, % at 10 µM | hit rate 0.94% among 83,000 | BL2 NF-kB luciferase reporter, CD40L-induced, 4 h;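 active = mean inhibition of at least 50% with a set share of replicates also reaching that level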;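 also: 0% = neutral control wells and 100% = IKK inhibitor VII at 50 µM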
* marks the source's active call; other numbers are inactive results; [ ] = remark or other dose. The sample as a whole holds a higher share of hits than the screen did.

SMILES	CD40 NFkB inh
CCN(CC)S(=O)(=O)c1cccc(C(=O)N/N=C2\CC(=O)CC(C)(C)C2)c1	8
CC1CC(C)(C)Nc2ccc(OC(=O)c3ccco3)cc21 (stereo not given)	68*
C[C@H]1CN([C@@H](C)CO)C(=O)c2ccccc2-c2ccccc2CO[C@H]1CN(C)Cc1ccc(Oc2ccccc2)cc1	59*[25 µM]
O=C(Nc1ccccn1)c1ccc2nc(-c3ccccc3)c(-c3ccccc3)nc2c1	-3
O=C(O)C1CCCCN1S(=O)(=O)c1ccc2ccccc2c1 (stereo not given)	4
CCOC(=O)c1c(-c2ccc(C)o2)csc1NC(=O)COC(=O)c1cccs1	80*
Cc1ccc(S(=O)(=O)CC(=O)N2CCN(c3ccc([N+](=O)[O-])cc3)CC2)cc1	22
C[N+](C)(C)CCC(=O)N1C/C(=C/c2ccccc2)C(=O)/C(=C\c2ccccc2)C1	-60
COc1ccccc1-c1ccc([C@@H]2[C@H](C#N)N[C@@H]2CO)cc1	-16[25 µM]
O=C(Nc1ccc(Cl)c(Cl)c1)N[C@H]1CC[C@H](CCn2cc(C3CCCC3)nn2)O[C@H]1CO	9
COc1ccc(S(=O)(=O)Nc2ccc3c(c2)C(=O)N([C@H](C)CO)C[C@@H](C)[C@H](CN(C)C(=O)Nc2ccc(C(F)(F)F)cc2)OCCCC[C@@H](C)O3)cc1	5
Cc1cccc(OCC(=O)OC(C)C(=O)Nc2ccc(Cl)cn2)c1 (stereo not given)	8
N#C[C@@H]1[C@@H](c2ccccc2-c2ccccc2F)[C@H](CO)N1C(=O)C1CCOCC1	-12[25 µM]
C/C=C/c1ccc([C@H]2[C@@H](CO)N(C(=O)c3ccccc3)C23CN(C(C)=O)C3)cc1	-7[25 µM]
C[C@H](CO)N1C[C@H](C)[C@@H](CN(C)S(=O)(=O)c2ccccc2F)OCc2ccccc2-c2ccccc2C1=O	15
COc1ccc(C(=O)Nc2ccc3ccccc3n2)c(OC)c1OC	51*
C[C@H](CO)N1C[C@H](C)[C@@H](CN(C)Cc2cncnc2)Oc2ncc(C#Cc3ccccn3)cc2C1=O	-14[25 µM]
O=C(c1cccs1)N1CCN(c2nc3ccccc3s2)CC1	-19
O=C(CC(=O)c1ccccc1)c1ccccc1	-74
CC1CCN(C(C)C(=O)Nc2ccc(S(=O)(=O)N3CCCC3)cc2)CC1 (stereo not given)	3
CN(C)CC(=O)N1[C@@H](C#N)[C@H](c2ccc(C#CC3CCCCC3)cc2)[C@@H]1CO	-3[25 µM]
OCCN1CCN(CCCN2c3ccccc3Sc3ccc(C(F)(F)F)cc32)CC1	51*
C/C=C/c1ccc2c(c1)[C@H]1[C@H](CCN1C(=O)COC)[C@@H](CO)N2	-3
COc1ccc([C@H]2C/C=C\C[C@H](c3cccc(Cl)c3)NC(=O)[C@@H](c3ccccc3)CC(=O)N2)c(OC)c1	8[25 µM]
C[C@H](CO)N1C[C@H](C)[C@@H](CN(C)C)Oc2ccc(NS(C)(=O)=O)cc2C1=O	-1[25 µM]
SMILES	CD40 NFkB inh
N#C[C@@H]1[C@H](c2ccc(C#Cc3ccccc3F)cc2)[C@@H](CO)N1C(=O)C1CC1	86*[25 µM]
O=C(C1CCOCC1)N1CC(=O)N2[C@H](C1)[C@H](c1ccc(C#CC3CCCCC3)cc1)[C@@H]2CO	-12[25 µM]
C[C@@H]1CN([C@@H](C)CO)C(=O)Cc2cc(NS(=O)(=O)c3ccc(F)cc3)ccc2O[C@H]1CN(C)Cc1ccncc1	7[25 µM]
CCNC(=O)[C@@H]1[C@@H](CO)[C@@H]2Cn3c(ccc(-c4cccc(OC)c4)c3=O)[C@@H]2N1Cc1nccs1	1[25 µM]
CN(CC(=O)Nc1ccccc1Cl)C(=O)COC(=O)c1cccs1	13
C[C@@H]1CN([C@@H](C)CO)C(=O)Cc2cc(NS(=O)(=O)c3ccc(Cl)cc3)ccc2O[C@H]1CN(C)Cc1ccc(Cl)c(Cl)c1	65*
O=C(C[C@@H]1CC[C@@H](NS(=O)(=O)c2ccc(F)cc2)[C@@H](CO)O1)N1CCN(c2ccccc2)CC1	-6[25 µM]
C[C@@H]1CN(C)C(=O)c2cc(N(C)C)ccc2O[C@H]1CN(C)C	7
CC(C)NC(=O)N1[C@H](C#N)[C@@H](c2ccc(C#CC3CCCCC3)cc2)[C@@H]1CO	-3
COC(=O)c1cccc(NC(=O)/C=C/c2cccc([N+](=O)[O-])c2)c1	-30
c1cc2c(cc1C1=Nn3c(nnc3C3CCCCC3)SC1)OCO2	8
CC(=O)Nc1ccc2c(c1)C(=O)N(C)C[C@@H](C)[C@H](CN(C)C)O2	-6
Cc1cnc2c(N)cc(C)c(C)c2c1	90*
O=C(C1CCCC1)N1CC(=O)N2[C@H](CO)[C@@H](c3ccc(C#CCc4ccccc4)cc3)[C@H]2C1	43
Cc1ccc(-c2nc3ccccc3s2)cc1S(=O)(=O)N1CCOCC1	-4
OC(CN1CCOCC1)Cn1c(-c2cccc(Cl)c2)nc2ccccc21 (stereo not given)	0
CN1C(=O)c2cc(NC(=O)C3CCC3)ccc2OC[C@@H]2O[C@@H](CC(=O)NCC3CCCCC3)CC[C@H]21	8
C[C@@H]1C[C@H]2[C@@H]3C[C@H](F)C4=CC(=O)C=C[C@]4(C)[C@@]3(F)[C@@H](O)C[C@]2(C)[C@@]1(O)C(=O)COC(=O)C(C)(C)C	33
COc1ccccc1C#Cc1ccc([C@H]2[C@@H](C#N)N(C(=O)C3CCC3)[C@@H]2CO)cc1	-7[25 µM]
COc1ccc(C(=O)CCN2CCc3cc(OC)c(OC)cc3C2)cc1	50*
